Bioassay records (PubChem BioAssay)
DENV2 CPE – DENV2-induced cell death inhibition. DENV2-infected cells, cytopathic effect rescue, plate reader. CPE inhibition, % at 9.99 µM. 350,000 compounds, 1.7% hits; in the data active means CPE inhibition above about 20%, passing the limit was not always enough; tested in BHK-21 cells;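 further: 0% = median of neutral control wells and 100% = median of positive control wells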
GSIS activator – GLuc luminescence reporter in INS-1E cells, primary screen for activators of glucose-dependent secretion of insulin; INS-1E GLuc reporter insulin secretion, 2-3 h; activation, % at 16.6 µM; 370,000 compounds, 0.61% hits; AID 743287;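 active means lowest replicate activation of at least 40%, so every replicate reaches that level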;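 further: 0% = median of neutral control wells and 100% = median of IBMX positive control wells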
PGC1a acetyl inh – lowers PGC1a acetylation signal in U2OS cells. 350,000 compounds, 0.17% hits. AlphaScreen anti-acetyl-lysine; with virally co-expressed GCN5 acetyltransferase. inhibition, % at 15.6 µM;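 active means every replicate shows inhibition of at least 40%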;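 further: 0% = neutral control wells and 100% = positive control wells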
ERAP1 HTS inh – ERAP1 (human) enzyme inhibition; Q9NZ08; recombinant ERAP1, Leu-AMC fluorescence, 60 min; inhibition, % at 10.7 µM; 340,000 compounds, 0.15% hits;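 active means mean replicate inhibition of at least 30%, or all replicates individually reaching that 30% level; inactive means mean below 30% and not every replicate reaching it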;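 further: 0% = neutral control wells and 100% = L-leucinethiol positive control wells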
Target sequence (Q9NZ08 whole entry, looked up): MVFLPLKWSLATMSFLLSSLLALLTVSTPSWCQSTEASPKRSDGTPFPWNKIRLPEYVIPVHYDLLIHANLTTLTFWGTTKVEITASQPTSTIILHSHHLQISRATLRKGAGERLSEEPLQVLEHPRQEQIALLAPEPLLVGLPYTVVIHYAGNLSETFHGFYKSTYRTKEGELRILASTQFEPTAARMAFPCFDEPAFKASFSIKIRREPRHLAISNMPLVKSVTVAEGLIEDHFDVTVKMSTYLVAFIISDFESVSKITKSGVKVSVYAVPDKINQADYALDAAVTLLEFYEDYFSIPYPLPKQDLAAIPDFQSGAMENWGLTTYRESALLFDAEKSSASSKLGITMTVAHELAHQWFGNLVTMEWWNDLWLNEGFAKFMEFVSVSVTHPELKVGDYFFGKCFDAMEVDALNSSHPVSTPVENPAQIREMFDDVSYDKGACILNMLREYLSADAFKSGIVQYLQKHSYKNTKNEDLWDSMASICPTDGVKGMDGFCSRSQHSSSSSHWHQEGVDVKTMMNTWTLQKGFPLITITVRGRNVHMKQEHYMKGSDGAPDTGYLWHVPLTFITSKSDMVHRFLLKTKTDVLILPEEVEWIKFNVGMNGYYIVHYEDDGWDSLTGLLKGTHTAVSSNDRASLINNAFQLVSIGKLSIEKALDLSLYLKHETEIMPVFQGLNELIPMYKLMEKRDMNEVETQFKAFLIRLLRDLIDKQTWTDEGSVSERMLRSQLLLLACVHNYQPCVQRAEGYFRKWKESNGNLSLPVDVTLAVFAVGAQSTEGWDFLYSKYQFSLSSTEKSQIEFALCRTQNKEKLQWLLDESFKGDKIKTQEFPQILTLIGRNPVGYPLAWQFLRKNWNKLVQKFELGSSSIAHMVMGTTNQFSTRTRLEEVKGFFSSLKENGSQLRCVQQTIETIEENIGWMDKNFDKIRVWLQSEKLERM
rRNA inh HTS – selective bacterial rRNA inhibition in E. coli. E. coli WT GFP vs humanized-ribosome RFP mutants, fluorescence, 24 h; hits give low values; DMSO median 0, no signal -100. AID 720706. GFP signal change (wild-type ribosome), % (no concentration beside the values). 350,000 compounds, 1.6% hits;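 active means significant combined selectivity score with lowered wild-type GFP, culture density cut under 30%, mutant RFP and density less affected; inactive means any of these conditions unmet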
CaV13 FRET inh – Primary screen for inhibitors of IQ motif and Ca2+-dependent inactivation inhibitor domain binding in CACNA1D, Förster resonance energy transfer in living cells, …; HEK cells, CFP/YFP FRET ICDI-IQ, plate reader, 10 min; percent FRET-ratio fall versus neutral wells; inhibition, % at 12.3 µM; 340,000 compounds, 0.098% hits;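 active means mean replicate inhibition of at least 30% and at least 1% of replicates passing that level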;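 further: 0% = median of the neutral control wells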
An asterisk follows results filed as active; u = inconclusive; x = no result given; ! = repeats disagree. Only some compounds are listed: those with a hit (about 3.2% of all), similar ones and a draw of the others.

SMILES	DENV2 CPE	GSIS activator	PGC1a acetyl inh	ERAP1 HTS inh	rRNA inh HTS	CaV13 FRET inh
O=S(=O)(NN=Cc1ccc(O)cc1O)c1cc(Cl)c(Cl)cc1Cl	16	-6	-4	-3	-15*	-5
COc1ccc(S(=O)(=O)Nc2ccc3c(c2)C(=O)N([C@H](C)CO)C[C@@H](C)[C@H](CN(C)C(=O)Nc2ccc4c(c2)OCO4)OCCCC[C@H](C)O3)cc1	-9	12	-8	3	-1	x
C[C@H](CO)N1C[C@H](C)[C@@H](CN(C)CC2CC2)OCCCC[C@H](C)Oc2ccc(NC(=O)CCCCCC(=O)Nc3ccccc3N)cc2C1=O	7	-21	6	x	1	x
O=C(C1CCCCC1)N1CC2(C1)[C@@H](c1ccccc1)[C@@H](CO)N2CC1CCCC1	69*	-32	8	4	-31	x
CC(C)NC(=O)N(C)C[C@@H]1Oc2ccc(NC(=O)Nc3cccc4ccccc34)cc2CC(=O)N([C@H](C)CO)C[C@@H]1C	-5	3	-3	x	3	x
O=C(N[C@@H]1CC[C@@H](CCNS(=O)(=O)c2ccccc2)O[C@H]1CO)c1cccnc1	32*	6	-3	-2	-2	x
CNC(=O)C[C@@H]1CC[C@@H]2[C@H](COc3ccc(NC(=O)c4cscn4)cc3C(=O)N2C)O1	6	16	-7	x	0	x
CC[C@H](C)C1OC(=O)[C@@H](C)[C@@H](CC)NC(=O)[C@H](C)N(C)C(=O)C(C)(C)C(=O)C(C)NC(=O)[C@H](Cc2ccc(OC)cc2)N(C)C(=O)[C@H](C(C)C)N(C)C(=O)CNC(=O)[C@H](CC(C)C)N(C)C(=O)CNC1=O (stereo not given in full)	x	x	74*	x	x	x
Cc1ccccc1C(=O)NC1CCSC1=O (stereo not given)	7	121*	-8	x	9	-15
CC(=O)N1CC2(C1)[C@H](c1ccccc1)[C@@H](CO)N2Cc1ccccc1	24*	2	4	-4	4	x
COc1ccc2c(C)cc(N3CCN(Cc4ccccc4)CC3)nc2c1	u	4	-8	37*	-3	-21
CC(C)(C)N(Cc1ccccc1)C(=O)c1cccs1	15	x	3	1	6	-1
C[C@H](CO)N1C[C@H](C)[C@@H](CN(C)CC2CCOCC2)Oc2ncc(Br)cc2C1=O	16	18	89*!	4	-1	-3
C[C@@H]1CCCCO[C@H](CN(C)C(=O)Nc2ccc(C(F)(F)F)cc2)[C@H](C)CN([C@H](C)CO)C(=O)c2cc(NS(=O)(=O)c3ccccc3)ccc2O1	77*	6	1	-5	-2	x
O=C(O)CC1SC(=Nc2ccccc2)N(c2ccccc2)C1=O (stereo not given)	x	x	-1	x	x	x
CCN(CCNCC(O)COc1ccccc1C(C)C)c1cccc(C)c1 (stereo not given)	-2	383*	-5	1	-56	-18
CCCc1cn(CC[C@H]2CC[C@@H](NS(=O)(=O)c3ccc(-c4ccccc4)cc3)[C@H](CO)O2)nn1	3	-16	1	-1	-4	x
O=C(NN1C(=O)/C(=C/c2ccc(O)c(O)c2)SC1=S)c1ccccc1	10	-54	x	6	-31*	-1
Cc1noc(C)c1NC(=O)Nc1ccc2c(c1)C(=O)N([C@@H](C)CO)C[C@H](C)[C@@H](CN(C)Cc1ccc(Cl)c(Cl)c1)OCCCC[C@H](C)O2	27*	-18	-4	-3	-21	x
C[C@@H]1CN([C@H](C)CO)C(=O)c2cc(NC(=O)C3CCCCC3)ccc2O[C@H]1CN(C)Cc1ccc(C(=O)O)cc1	2	6	0	1	4	x
CN1C(=O)c2ccccc2OC1(C)Cc1ccccc1 (stereo not given)	1	16	x	7	-21*	-19
Cc1noc(C)c1NC(=O)Nc1cccc2c1O[C@H](CN(C)Cc1ccc(C(F)(F)F)cc1)[C@H](C)CN([C@@H](C)CO)C2=O	21*	-29	-4	-2	0	x
CCOC(=O)c1nn(-c2ccc(F)cc2)c2nc(Nc3ccccc3)cc(=O)n12	x	-5	x	x	x	-7
CCC(=O)Nc1ccc2c(c1)C(=O)N(C)C[C@@H](OC)[C@H](C)CN(C(=O)c1ccccn1)[C@H](C)CO2	43*	10	5	2	3	x
O=C(O)C[C@@H]1C=C[C@@H](NC(=O)c2ccccc2F)[C@@H](CO)O1	u	-3	2	-3	1	x
SMILES	DENV2 CPE	GSIS activator	PGC1a acetyl inh	ERAP1 HTS inh	rRNA inh HTS	CaV13 FRET inh
C[C@H]1CN([C@@H](C)CO)C(=O)c2cccc(NC(=O)c3ccncc3)c2O[C@H]1CN(C)C(=O)NC1CCCCC1	-1	8	-4	3	2	x
CC(C)C[C@@H]1NC(=O)[C@H](Cc2ccccc2)N(C)C(=O)[C@H](C)NC(=O)c2ccccc2NC(=O)[C@H](Cc2ccc(O)cc2)N(C)C1=O	1	-2	4	x	x	x
Cc1ccc(NC(=O)c2cc(C)n(-c3ccccc3)c2C)cc1	0	x	0	2	-18	-5
COc1ccc2nc(-c3ccc(Cl)cc3)cc(C(=O)O)c2c1	-1	-11	8	x	-33*	-7
N#Cc1c(NC(=O)c2ccccc2Cl)n(Cc2ccccc2)c2nc3ccccc3nc12	8	-31	x	-2	-17*	10
COc1cc2ccc(CC(=O)O)cc2cc1OC	-2	77*	x	1	x	-5
CCNC(=O)[C@H]1[C@H](CO)[C@H]2Cn3c(ccc(-c4cccc(OC)c4)c3=O)[C@H]2N1C(=O)NC(C)C	31*	-2	-2	-3	-1	x
COc1ccc(CNC(=O)N(C)C[C@H]2OCc3ccccc3-c3ccccc3C(=O)N([C@@H](C)CO)C[C@H]2C)cc1	-2	-5	8	0	-4	x
C[C@H]1CN([C@@H](C)CO)C(=O)Cc2cc(NC(=O)c3ccncc3)ccc2O[C@H]1CN(C)Cc1ccc(C(=O)Nc2ccccc2N)cc1	58*	12	-6	-1	-2	x
COc1cc(/C=N/NC(=O)CCn2c3ccccc3c3ccccc32)cc(OC)c1OC	1	11	x	2	5	1
O=S(=O)(c1cccc2cccnc12)N1CCN(Cc2ccc(OCCO)cc2)CC1	41*	x	7	1	x	x
Cc1ccc(/C=C2/CNC/C(=C/c3ccc(C)cc3)C2=O)cc1	-1	9	74*	3	-14	-6
COC(=O)c1ccc(-n2nnnc2SC)cc1	x	x	-5	x	x	x
COc1ccccc1NCC(O)COc1ccc(C(C)(C)C)cc1 (stereo not given)	18	-28	x	-2	-39*	-5
C[C@@H]1CN([C@@H](C)CO)C(=O)Cc2cc(NC(=O)c3ccncc3)ccc2O[C@@H]1CN(C)C(=O)Nc1ccc(C(F)(F)F)cc1	1	15	6	1	1	x
C[C@@H]1CN([C@@H](C)CO)S(=O)(=O)c2ccc(-c3ccccc3)cc2O[C@H]1CN(C)CC1CCCC1	39*	-2	5	-3	-16	x
CCOc1cc(/C=C/c2cccc[n+]2C)ccc1OCC(=O)Nc1ccc(C)cc1	17	1	x	73*	4	-5
